Source: PubChem BioAssay
VDR inhibitor: blocks the human vitamin D receptor; P11473; VDR-SRC2-3 peptide fluorescence polarization, 2 h; Potency, µM, hits mostly inhibitors; 400,000 compounds, 0.93% hits; AID 504847
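Signal is fluorescence polarization, reporting how far test compounds block the interaction of VDR with the SRC2-3 coregulator peptide after a 2 h room-temperature incubation.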
mIDH1 inhibitor: human IDH1 R132H inhibition. O75874. IDH1-R132H enzyme, NADPH consumption, diaphorase/resazurin fluorescence. Potency, µM (highest dose often 76.6 µM), usual class: inhibitors. 390,000 compounds, 0.093% hits; note: nearly all actives have a fitted effect of over 65% in size
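IDH1-R132H (0.5 ug/mL) preincubated 30 min with compound, then NADPH (0.016 mM) and alpha-KG (2 mM) added; 80 min at RT, pH 7.5. Remaining NADPH coupled via diaphorase/resazurin to fluorescence (540/590 nm); concentration-response curves normalized to no-enzyme control.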
TrxR1 substrate: rat thioredoxin reductase 1 substrate activity. 390,000 compounds, 0.01% hits. O89049. AID 588456. Potency, µM (doses to about 114 µM). purified TrxR1 substrate turnover, NADPH consumption readout; note: nearly all actives have a fitted effect of over 50% in size
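Rat TrxR1, dispensed at 90 nM, was prereduced with 400 uM NADPH (final) for 5 min at ~22 deg C, then incubated with compound 15 min before 400 uM selenite. A first-read NADPH fluorescence drop versus no-compound background flagged substrates.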
Sfp PPTase inh: blocks B. subtilis Sfp PPTase activity | AID 1490 | 310,000 compounds, 3.5% hits | Biochemical Sfp PPTase activity, qHTS | Potency, µM, most hits filed as inhibitors | Q9F4F7;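 note: the enzyme is Sfp with the accession as filed and its product quenches rhodamine fluorescence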
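Fluorescence-quenching assay with 15 nM Sfp, 5 uM rhodamine-CoA and 12.5 uM BHQ-2-labelled ybbR peptide in pH 7.6 Hepes/MgCl2 buffer. Enzyme was pre-incubated with compound for 15 min at room temperature. Rate was taken from the 30-min fluorescence change (525/598 nm).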
TrxR1 inh: rat TrxR1 inhibition; O89049; recombinant rTrxR1, NADPH fluorescence consumption, selenite substrate; 390,000 compounds, 1% hits; Potency, µM (series often up to 114 µM), usual class: inhibitors; AID 588453; note: nearly all actives have a fitted effect of over 65% in size
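Rat TrxR1 (90 nM in the dispensed reagent) was pre-reduced with 400 uM NADPH for 5 min at room temperature, then incubated with compound for 15 min. After 400 uM selenite was added, NADPH fluorescence (Ex 340/Em 450 nm) was followed for 8 min.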
PLK1 PBD inh: inhibitors of human PLK1 polo-box domain binding; 360,000 compounds, 2.8% hits; P53350; AID 720504; Plk1 PBD binding of FITC phosphopeptide, fluorescence polarization; Potency, µM, most hits filed as inhibitors; note: series mostly up to about 57 µM; nearly all actives have a fitted effect of over 65% in size
Target sequence (P53350 whole entry, looked up, the tested form may be a part): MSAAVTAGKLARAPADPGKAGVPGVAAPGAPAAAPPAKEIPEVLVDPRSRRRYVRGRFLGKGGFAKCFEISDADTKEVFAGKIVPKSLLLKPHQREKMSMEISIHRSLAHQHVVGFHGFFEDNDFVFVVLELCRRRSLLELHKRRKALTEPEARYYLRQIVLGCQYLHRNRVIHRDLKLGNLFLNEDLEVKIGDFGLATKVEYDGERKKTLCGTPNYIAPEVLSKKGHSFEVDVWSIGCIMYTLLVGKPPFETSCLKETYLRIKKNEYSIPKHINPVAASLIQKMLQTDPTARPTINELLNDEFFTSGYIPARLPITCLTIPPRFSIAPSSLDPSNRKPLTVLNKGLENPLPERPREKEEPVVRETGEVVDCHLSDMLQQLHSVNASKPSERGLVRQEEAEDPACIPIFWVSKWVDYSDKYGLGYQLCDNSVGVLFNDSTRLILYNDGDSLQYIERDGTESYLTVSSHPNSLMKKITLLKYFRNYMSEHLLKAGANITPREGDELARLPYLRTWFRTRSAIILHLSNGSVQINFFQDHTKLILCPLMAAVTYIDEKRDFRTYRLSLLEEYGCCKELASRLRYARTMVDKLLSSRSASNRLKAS
Numbers stand for hits; – = inactive; ? = inconclusive; · = no result shown; ! = not confirmed by another sample; [ ] = remark or other dose. An excerpt weighted towards active compounds, which were near 5.2% of everything screened. Calls come from the whole dose curve; as a rule, active = well fitted curve in the direction sought with a large enough effect; inconclusive = small, poorly fitted or top-dose-only effect, or another doubt; inactive = no such curve, though single readings can be large; an effect the other way counts as inactive or inconclusive.

SMILES	VDR inhibitor	mIDH1 inhibitor	TrxR1 substrate	Sfp PPTase inh	TrxR1 inh	PLK1 PBD inh
COC(=O)c1cc(C#N)c(NCc2ccccc2)nc1C	?	–	–	–	–	3.4µM
CC(C)[C@H](NC(=O)[C@@H]1CSSC[C@H](NC(=O)[C@H](CC(=O)O)NC(=O)[C@H](C)NC(=O)[C@@H](NC(=O)CNC(=O)[C@H](C)N)[C@@H](C)O)C(=O)N[C@@H](Cc2ccccc2)C(=O)N[C@@H](Cc2c[nH]c3ccccc23)C(=O)N[C@@H](CCCCN)C(=O)N[C@@H](Cc2ccc(O)cc2)C(=O)N1)C(=O)O	–	·	·	–	·	·
O=C(CCN1C(=O)C2C3C=CC(C3)C2C1=O)Nc1nccs1 (stereo not drawn)	–	–	–	–	–	30µM
O=S(=O)(Nc1ccc(NS(=O)(=O)c2ccccc2)c(Cl)c1)c1ccccc1	–	–	–	·	–	–
Cc1ccc(N2C(=O)C3C4C=CC(CNC(=S)Nc5ccc(Cl)cc5)(O4)C3C2=O)cc1 (stereo not drawn)	–	–	–	39.8µM	28.2µM	–
CNc1cc(C)c(C#N)c2nc3ccccc3n12	–	–	–	–	–	–
Cc1sc2nc(CN3CCCCC3)nc(Cl)c2c1C	–	–	–	–	32µM	–
Cc1c(C(=O)Nc2nonc2-c2ccc(F)cc2)oc2ccc(F)cc12	?	–	–	–	–	30µM
COCc1nnc(NC(=O)c2ccc(OC)cc2OC)s1	–	–	–	–	–	–
COc1ccc(-c2cn3c(C)c(C(=O)NC(C)(C)C)sc3n2)cc1	–	–	–	–	–	–
CC1(C)Cc2c(sc(NC(=O)/C=C/C(=O)O)c2C#N)CO1	–	–	–	–	–	–
COc1ccc(N2CC(O)=C(c3n(C)c4ccccc4[n+]3C)C2=N)cc1	–	–	–	–	–	27µM
COCCn1c(=O)[nH]c(=O)c2c1nc(-c1cc(Br)c3c(c1)OCO3)n2Cc1ccccc1	–	–	–	–	–	?
C=CCN(C(=O)CCC(=O)Nc1cc(C)on1)C(C(=O)NC1CCCC1)c1ccc(CC)cc1 (stereo not drawn)	?	–	–	–	–	27µM
O=C(Nc1ccccc1)Nc1ccc2snnc2c1	–	–	–	–	–	–
C=CCSc1nnc(N2C(=O)C(O)=C(C(=O)c3ccco3)C2c2ccccc2F)s1 (stereo not drawn)	–	–	–	17.8µM	50.1µM	13.4µM
CCCCN(C(=O)c1cc2c(s1)CCCCC2)c1c(N)n(CC(C)C)c(=O)[nH]c1=O	–	–	–	·	–	–
Cc1c(C(=O)NCc2c(F)cc(F)cc2F)oc2ccc(S(=O)(=O)N3CCOCC3)cc12	?	–	–	–	–	19µM
CC1(C)Cc2c(cnn2-c2ccc(F)cc2)C(NC(=O)CCN2CCCC2=O)C1 (stereo not drawn)	?	–	–	–	–	3.4µM
CCOc1ccccc1NC(=O)c1nc[nH]c1C(=O)Nc1ccccc1OCC	–	–	–	–	–	–
O=C(Nc1ccc(N2CCOCC2)cc1N1CCOCC1)c1ccco1	?	–	–	–	–	27µM
CCC(C)C(NC(=O)C1CCC(C)CC1)C(=O)Nc1ccc(OC)cc1 (stereo not drawn)	?	–	–	–	–	29.9µM
Nc1ccccc1C(=O)N(Cc1ccccc1)Cc1ccccc1	–	–	–	–	–	–
N#CC(Sc1ccccn1)c1ccc(Cl)cc1 (stereo not drawn)	?	–	–	28.2µM	–	7.52µM
Cc1ccc(C)c(S(=O)(=O)c2c(N)n(/N=C/c3ccco3)c3nc4ccccc4nc23)c1	–	–	–	50µM	–	–
SMILES	VDR inhibitor	mIDH1 inhibitor	TrxR1 substrate	Sfp PPTase inh	TrxR1 inh	PLK1 PBD inh
Cc1cccc(NC(=O)CSc2nnc(CSc3nc(C)cc(C)n3)o2)c1	–	–	–	–	–	–
COc1ccc(C2CC(=O)N(Cc3cccc(C)c3)c3c2c(C)nn3-c2nc(C)cc(C)n2)c(OC)c1 (stereo not drawn)	–	–	–	·	–	·
CCc1nnc(NC(=O)CSCc2cc(=O)n3nc(C)sc3n2)s1	?	–	–	–	–	3.36µM
COc1ccccc1N(Cc1cc(=O)[nH]c2ccccc12)C(=O)C(C)C	–	–	–	–	–	–
CN1C(=O)C[C@H](C(=O)O)[C@@H]1c1cccnc1	–	·	·	–	·	·
CCc1nnc(NC(=O)CS(=O)(=O)Cc2ccccc2)s1	–	–	–	–	–	–
O=C(Nc1ccc(F)cc1)c1nc2c(nnn2Cc2cccc3ccccc23)c(=O)[nH]1	–	–	–	–	–	23.8µM
Cc1cc(NC(=O)CCOc2ccc(F)cc2)no1	?	–	–	–	14µM	–
Cc1ccccc1NCc1ccc(O)c2ncccc12	?	–	–	–	0.63µM	3µM
CCS(=O)(=O)n1nc(-c2ccco2)nc1SC	?	–	–	35µM	–	9.5µM
O=C(CN1CCc2ccccc2C1)N1CCN(S(=O)(=O)c2ccccc2)CC1	–	–	–	–	–	–
O=S(=O)(NCc1ccccc1)c1ccc(S(=O)(=O)NCC2CCCO2)cc1 (stereo not drawn)	–	–	–	–	1.41µM	–
COc1ccc(N2CC(O)=C(c3nc(C)cs3)C2=N)cc1	–	–	–	–	–	–
Cc1cccc(CNS(=O)(=O)c2ccc(-c3ccc(=O)[nH]n3)s2)c1	–	–	–	–	–	24µM
O=C(O)c1ccccc1-c1ccc(C(F)(F)F)cc1	–	·	·	–	·	·
Cc1ccc(/C=N/Nc2ccc3c(C(F)(F)F)cc(C(F)(F)F)nc3n2)cc1	–	–	–	–	–	–
COc1ccc(N2C(=O)c3ccccc3NC23CCCC3)cc1	–	–	–	–	–	–
O=C(NCc1ccco1)c1c2c(nc3ccccc13)CCC2	–	–	–	50.1µM	?	2.99µM
O=C(NNc1c(Cl)cccc1Cl)c1sc2ccccc2c1Cl	–	·	–	·	–	·
CCn1c(COc2cccc3cccnc23)nnc1SCC(=O)O	–	–	–	–	–	–
CC(=O)N1CCCc2cc(S(=O)(=O)N3CCCC3)ccc21	–	–	–	–	–	–
CCOC(=O)C1=C(c2ccccc2)N=c2s/c(=C\c3cccc(O)c3)c(=O)n2C1c1cccs1 (stereo not drawn)	–	–	–	–	–	–
Cc1ccc(S(=O)(=O)N2C[C@@H](C)[C@]3(C2)[C@H](O)[C@H](OC(=O)NCc2ccco2)C[C@H]2C(=O)N(c4ccccc4)C(=O)[C@H]23)cc1	·	–	·	·	·	–
CC1(C(=O)NS(C)(=O)=O)CCN1C(=O)C/C=C/c1ccccc1 (stereo not drawn)	·	·	·	·	·	–
Nc1ccn([C@@H]2O[C@H](CO)[C@H](O)C2(F)F)c(=O)n1	–	·	·	–	·	·
SMILES	VDR inhibitor	mIDH1 inhibitor	TrxR1 substrate	Sfp PPTase inh	TrxR1 inh	PLK1 PBD inh
Fc1ccc(/C=C2\CCCC3=C2NC(=S)NC3c2ccc(F)cc2)cc1 (stereo not drawn)	·	·	·	44.7µM	·	·
Oc1ccc(C[C@H]2CNC(=S)N2C[C@H]2CCCN2C[C@H](Cc2ccccc2)N2C[C@H](Cc3ccccc3)N(CC3CCCCC3)C2=S)cc1	·	·	·	·	·	–
c1ccc(SSc2ccccn2)nc1	3.16µM	–	–[11.4 µM]	·	–[11.4 µM]	0.67µM
O=C(/C=C/c1ccco1)NCCc1ccc(F)cc1	–	–	–	–	45µM	–
CCOC(=O)C1=C(O)C(=O)N(c2ccc(S(N)(=O)=O)cc2)C1c1ccc([N+](=O)[O-])cc1 (stereo not drawn)	–	–	–	–	–	29.9µM
O=C(COC(=O)c1cc(Br)ccc1O)Nc1cc(S(=O)(=O)N2CCCC2)ccc1Cl	–	–	–	56µM	–	–
